Records with an inconclusive call do not appear. The source made the active and inactive calls. The calls were made as follows: active = hit-call score of the fitted dose curve at least 0.9, where 1 is the maximum; inconclusive = response in the unintended direction; inactive = score below 0.9.
These compounds were tested against Steroid hormone receptor ERR1 (Homo sapiens) (UniProt P11474) (assay: ATG_ERRa_TRANS: Attagene TRANS-FACTORIAL HepG2 Assay for human Estrogen-Related Receptor alpha (ERRa) (AID 2282971)). Details: HepG2 Attagene TRANS reporter, ERRa transactivation.
Chain of Steroid hormone receptor ERR1 (Homo sapiens) (P11474 whole entry, looked up): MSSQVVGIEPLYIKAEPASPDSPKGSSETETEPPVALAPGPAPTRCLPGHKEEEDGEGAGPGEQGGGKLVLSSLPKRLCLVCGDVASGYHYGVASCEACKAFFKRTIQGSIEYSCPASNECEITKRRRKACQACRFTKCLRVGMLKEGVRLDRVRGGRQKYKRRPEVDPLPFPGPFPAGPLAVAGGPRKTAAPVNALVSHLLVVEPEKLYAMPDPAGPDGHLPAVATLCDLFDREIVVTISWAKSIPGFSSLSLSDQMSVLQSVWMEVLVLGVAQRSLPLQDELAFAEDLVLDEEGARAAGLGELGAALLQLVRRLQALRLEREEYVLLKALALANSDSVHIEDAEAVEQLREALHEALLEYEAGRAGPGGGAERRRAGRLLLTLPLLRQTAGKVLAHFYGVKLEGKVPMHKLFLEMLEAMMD
Protocol: ATG_TRANS is a cell-based, multiplexed-readout assay that uses HepG2, a human liver cell line, with measurements taken at 24 hours after chemical dosing in a 24-well plate.ATG_ERRa_TRANS is one of 30 assay component(s) measured or calculated from the ATG_TRANS assay. It is designed to make measurements of mRNA induction, a form of inducible reporter, as detected with fluorescence intensity signals by Reverse transcription polymerase chain reaction (RT-PCR) and Capillary electrophoresis technology.Data from the assay component ATG_ERRa_TRANS was analyzed into 1 assay endpoint. This assay endpoint, ATG_ERRa_TRANS, was analyzed in the positive analysis fitting direction relative to DMSO as the negative control and baseline of activity. Using a type of inducible reporter, measures of mRNA for gain-of-signal activity can be used to understand the reporter gene at the transcription factor-level as they relate to the gene ESRRA. Furthermore, this assay endpoint can be referred to as a primary readout, because this assay has produced multiple assay endpoints where this one serves a reporter gene function. To generalize the intended target to other relatable targets, this assay endpoint is annotated to the nuclear receptor intended target family, where the subfamily is steroidal.
Human liver HepG2 cells are transiently transfected with multiple reporter transcription units (MRTUs) in 6-well plates using FuGene 6 reagent (Roche; 3 ml FuGene/1 mg DNA). The MRTU constructs are regulated by a cis-regulating element (promoter). […] A major difference between the CIS and TRANS system is that in CIS activities of endogenous TFs are measured, whereas the TRANS assay evaluates changes in activities of exogenous, chimeric NR-Gal4 proteins. […] At the end of 24 hour incubation, total RNA was isolated using TriZol reagent (Invitrogen). The isolated RNA is then reverse-transcribed using oligo(dT) primer and Mo-MLV reverse transcriptase (Invitrogen) with DNAse I (Ambion) treatment for 30 min. The one-tenth of the produced cDNA was amplified by PCR using Taq DNA polymerase (Invitrogen) and two reporter sequence-specific primers. The PCR products were fluorescently labeled by primer extension with 6-arboxyfluorescein (6-FAM) 5'-labeled reporter sequence-specific primer (2 min at 95 C, 20 s at 68 C and 10 min at 72 C) and these products were digested with 5U of HpaI (New England Biolabs) for 2h at 37 C. The fragments were purified using Qiaquick PCR columns (Qiagen), analyzed on an ABI 3130xL genetic analyzer (Applied Biosystems) with peak positions identified by using a set of X-rhodamine (ROX)-labeled MapMarker1000 molecular weight standards (BioVentures). The raw capillary electrophoresis data was processed using Attagraph software (Attagene).
`O=C(O)C(F)(F)C(F)(F)C(F)(F)C(F)(F)C(F)(F)C(F)(F)C(F)(F)C(F)(F)C(F)(F)F` was tested, and the outcome was “inactive”.
`C=CC(N)=O` was tested, and the outcome was “inactive”.
With `OCC(O)CO` the outcome was “inactive”.
`Clc1ccc(C(c2ccccc2Cl)C(Cl)(Cl)Cl)cc1` (stereo unspecified) was tested, and the outcome was “inactive”.
For `CC(C)(O)C(=O)Nc1ccc([N+](=O)[O-])c(C(F)(F)F)c1`, the outcome was “inactive”.
For `ClC1=C(Cl)[C@]2(Cl)[C@@H]3[C@H]4C[C@H]([C@@H]5O[C@H]45)[C@@H]3[C@@]1(Cl)C2(Cl)Cl`, the outcome was “inactive”.
With `c1cc2ccc3cccc4ccc(c1)c2c34` the outcome was “inactive”.
`CN(C)CCO` was tested, and the outcome was “inactive”.
`Cc1ccc(O)c(C)c1` was tested, and the outcome was “inactive”.
In the case of `Clc1ccc(C(Cl)(Cl)Cl)cc1`, the outcome is reported as “inactive”.
In the case of `CC(c1ccc(O)cc1)(c1ccc(O)cc1)c1ccc(O)cc1`, the outcome is reported as “inactive”.
